Measured values: PubChem BioAssay AID1159580 (chemical genetic matrix, 2015)
Hit rate of the full screen: of about 5,500 compounds, about 2,000 (36%) were called active. About 18% were inconclusive and are not listed. Rule as the data show it: active = normalized growth mostly below about 0.91 (no sharp cut-off); inconclusive = no clear call, values can overlap the other calls; inactive = mostly above about 0.92. The list shows a part of the results.

Test: chemical genetic growth profiling, strain panel (AID 1159580);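 also: tested at 20 µM; growth read once vehicle control cultures reached saturation at 30 °C; 1 = growth at the plate median or of vehicle wells; lower values mean less growth of the strain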
Details: S. cerevisiae deletion strains, growth OD

Measured: normalized growth

CC(=O)OC1CC[C@@]2(C)C(CCC3C2CC[C@]2(C)C(C4=CC(=O)OC4)C(OC(C)=O)CC32O)C1 (stereo not given in full)
active: locus YBR021W, strain FUR4, active compounds read low 0.837
inactive: locus YAL013W, strain DEP1, active compounds read low 0.988 | locus YAL021C, strain ccr4, active compounds read low 0.989 | locus YAL026C, strain drs2, active compounds read low 0.979 | locus YAL030W, strain snc1, active compounds read low 0.998 | locus YBL061C, strain skt5, active compounds read low 0.994 | locus YBR009C, strain hhf1, active compounds read low 1 | locus YBR023C, strain chs3, active compounds read low 0.995 | locus YBR171W, strain sec66, active compounds read low 0.987 | locus YBR229C, strain ROT2, active compounds read low 0.997 | locus YBR231C, strain swc5, active compounds read low 0.979 | locus YBR279W, strain paf1, active compounds read low 0.984 | locus YCL011C, strain gbp2, active compounds read low 0.972 | locus YCL016C, strain dcc1, active compounds read low 0.971 | locus YCL029C, strain bik1, active compounds read low 1.01 | locus YCL069W, strain vba3, active compounds read low 0.999 | locus YCR088W, strain abp1, active compounds read low 0.999 | locus YDL005C, strain med2, active compounds read low 0.972 | locus YDL035C, strain GPR1, active compounds read low 1.01 | locus YDL040C, strain nat1, active compounds read low 0.99 | locus YDL074C, strain BRE1, active compounds read low 0.972 | locus YDL101C, strain DUN1, active compounds read low 1 | locus YDL134C, strain PPH21, active compounds read low 1.03 | locus YDL185W, strain tfp1, active compounds read low 1.02 | locus YDL192W, strain arf1, active compounds read low 1 | locus YDR001C, strain nth1, active compounds read low 0.986 | locus YDR069C, strain doa4, active compounds read low 0.942 | locus YDR101C, strain arx1, active compounds read low 1.01 | locus YDR137W, strain rgp1, active compounds read low 0.986 | locus YDR159W, strain sac3, active compounds read low 1.03 | locus YDR162C, strain NBP2, active compounds read low 1 | locus YDR195W, strain ref2 0.951 | locus YDR297W, strain sur2, active compounds read low 0.989 | locus YDR318W, strain mcm21, active compounds read low 0.992 | locus YDR334W, strain swr1, active compounds read low 0.976 | locus YDR335W, strain msn5, active compounds read low 0.978 | locus YDR388W, active compounds read low 1.01 | locus YDR392W, strain spt3, active compounds read low 1.01 | locus YDR502C, strain sam2, active compounds read low 0.994 | locus YEL003W, strain gim4, active compounds read low 0.988 | locus YEL037C, strain rad23, active compounds read low 0.997 | locus YEL061C, strain CIN8 (second series), active compounds read low 0.985 | locus YEL061C, strain CIN8, active compounds read low 0.997 | locus YER015W, strain faa2, active compounds read low 0.983 | locus YER016W, strain bim1, active compounds read low 0.965 | locus YER110C, active compounds read low 1.01 | locus YER111C, strain swi4, active compounds read low 0.978 | locus YER155C, strain BEM2 (second series), active compounds read low 1.01 | locus YER155C, strain BEM2, active compounds read low 0.996 | locus YER167W, strain BCK2, active compounds read low 0.997 | locus YFR010W, strain ubp6, active compounds read low 1 | locus YGL078C, strain dbp3, active compounds read low 1 | locus YGL086W, strain mad1, active compounds read low 1 | locus YGL167C, strain pmr1, active compounds read low 0.982 | locus YGL173C, strain kem1, active compounds read low 0.987 | locus YGL227W, strain vid30, active compounds read low 0.98 | locus YGL240W, strain doc1, active compounds read low 0.99 | locus YGL248W, strain PDE1, active compounds read low 0.995 | locus YGL253W, strain hxk2, active compounds read low 0.964 | locus YGR135W, strain pre9, active compounds read low 1.01 | locus YGR229C, strain SMI1, active compounds read low 0.976 | locus YGR252W, strain gcn5, active compounds read low 0.993 | locus YHR013C, strain ard1, active compounds read low 0.943 | locus YHR027C, strain rpn1, active compounds read low 0.97 | locus YHR079C, strain IRE1 (second series), active compounds read low 1 | locus YHR094C, strain hxt1, active compounds read low 1 | locus YHR129C, strain ARP1, active compounds read low 1 | locus YHR142W, strain chs7, active compounds read low 0.958 | locus YHR200W, strain rpn10, active compounds read low 1.01 | locus YIL066C, strain RNR3, active compounds read low 1.01 | locus YIL073C, strain SPO22, active compounds read low 1.04 | locus YIL125W, strain kgd1, active compounds read low 1.02 | locus YIR030C, strain dcg1, active compounds read low 1 | locus YJL092W, strain hpr5, active compounds read low 0.986 | locus YJL095W, strain BCK1 (second series), active compounds read low 0.993 | locus YJL095W, strain BCK1, active compounds read low 0.999 | locus YJL115W, strain asf1, active compounds read low 0.959 | locus YJL129C, strain trk1, active compounds read low 0.956 | locus YJL134W, strain LCB3, active compounds read low 0.995 | locus YJL154C, strain vps35, active compounds read low 0.975 | locus YJL164C, strain tpk1, active compounds read low 1 | locus YJL166W, strain qcr8, active compounds read low 0.957 | locus YJL168C, strain set2, active compounds read low 1.01 | locus YJL187C, strain SWE1 (second series), active compounds read low 0.99 | locus YJL187C, strain SWE1, active compounds read low 0.982 | locus YJR075W, strain HOC1, active compounds read low 0.997 | locus YKL009W, strain mrt4, active compounds read low 1.01 | locus YKL068W, active compounds read low 1.01 | locus YKL085W, strain MDH1 (second series), active compounds read low 1.01 | locus YKL085W, strain MDH1, active compounds read low 1.01 | locus YKL160W, strain elf1, active compounds read low 0.975 | locus YKR001C, strain vps1, active compounds read low 1.01 | locus YKR026C, strain gcn3, active compounds read low 0.993 | locus YKR091W, strain srl3, active compounds read low 0.974 | locus YLL001W, strain dnm1, active compounds read low 0.998 | locus YLL026W, active compounds read low 0.983 | locus YLL041C, strain sdh2, active compounds read low 1 | locus YLR027C, strain aat2, active compounds read low 0.983 | locus YLR039C, strain RIC1, active compounds read low 1.02 | locus YLR058C, strain SHM2, active compounds read low 1 | locus YLR102C, strain apc9, active compounds read low 1.01 | locus YLR221C, strain rsa3, active compounds read low 0.997 | locus YLR258W, strain gsy2, active compounds read low 0.979 | locus YLR262C, strain YPT6 (second series), active compounds read low 0.974 | locus YLR262C, strain YPT6, active compounds read low 1.03 | locus YLR268W, strain sec22, active compounds read low 1.01 | locus YLR320W, strain mms22, active compounds read low 1.01 | locus YLR342W, strain FKS1 (second series), active compounds read low 0.986 | locus YLR342W, strain FKS1, active compounds read low 1.01 | locus YLR357W, strain rsc2, active compounds read low 0.967 | locus YLR370C, strain arc18, active compounds read low 0.974 | locus YLR371W, strain rom2, active compounds read low 0.996 | locus YLR384C, strain iki3, active compounds read low 0.971 | locus YLR418C, strain cdc73, active compounds read low 1.03 | locus YML016C, strain PPZ1, active compounds read low 1 | locus YML032C, strain rad52, active compounds read low 1.01 | locus YML120C, strain ndi1, active compounds read low 0.996 | locus YML124C, strain tub3, active compounds read low 1.01 | locus YMR058W, strain fet3, active compounds read low 0.977 | locus YMR078C, strain ctf18, active compounds read low 1.02 | locus YMR125W, strain sto1, active compounds read low 0.977 | locus YMR129W, active compounds read low 0.981 | locus YMR205C, strain PFK2, active compounds read low 0.994 | locus YMR223W, strain ubp8, active compounds read low 1 | locus YMR231W, strain pep5, active compounds read low 0.99 | locus YMR307W, strain GAS1, active compounds read low 1.02 | locus YNL067W, strain RPL9B, active compounds read low 1.01 | locus YNL071W, strain lat1, active compounds read low 0.999 | locus YNL153C, strain GIM3, active compounds read low 1 | locus YNL209W, strain ssb2, active compounds read low 0.996 | locus YNL233W, strain BNI4, active compounds read low 0.989 | locus YNL248C, strain rpa49, active compounds read low 0.946 | locus YNL250W, strain rad50, active compounds read low 1.02 | locus YNL271C, strain bni1, active compounds read low 1.01 | locus YNL298W, strain CLA4, active compounds read low 1.04 | locus YNL307C, strain MCK1, active compounds read low 1.03 | locus YNL322C, strain KRE1 (second series), active compounds read low 0.971 | locus YNR049C, strain mso1, active compounds read low 0.959 | locus YNR052C, strain pop2, active compounds read low 0.999 | locus YOL006C, strain TOP1, active compounds read low 1.04 | locus YOL012C, strain htz1 0.875 | locus YOL147C, strain pex11, active compounds read low 1.01 | locus YOR001W, strain rrp6, active compounds read low 1.03 | locus YOR061W, strain CKA2, active compounds read low 1.01 | locus YOR069W, strain VPS5, active compounds read low 0.999 | locus YOR070C, strain gyp1, active compounds read low 0.995 | locus YOR080W, strain dia2, active compounds read low 0.973 | locus YOR083W, strain WHI5, active compounds read low 0.977 | locus YOR106W, strain vam3, active compounds read low 0.956 | locus YOR136W, strain idh2, active compounds read low 1.02 | locus YOR144C, strain elg1, active compounds read low 1.02 | locus YOR184W, strain ser1, active compounds read low 1.02 | locus YOR265W, strain rbl2, active compounds read low 0.999 | locus YOR270C, strain vph1, active compounds read low 0.965 | locus YOR290C, strain snf2, active compounds read low 0.955 | locus YOR316C, strain cot1, active compounds read low 1.02 | locus YPL051W, strain arl3, active compounds read low 0.98 | locus YPL078C, strain atp4, active compounds read low 0.977 | locus YPL106C, strain sse1, active compounds read low 0.997 | locus YPL240C, strain hsp82, active compounds read low 0.982 | locus YPR119W, strain clb2, active compounds read low 1.01 | locus YPR141C, strain kar3, active compounds read low 1 | locus YPR163C, strain tif3, active compounds read low 1.02 | locus YPR167C, strain met16, active compounds read low 0.999 | strain wtn01, active compounds read low 1.01
